Measured values taken from PubChem BioAssay AID1159580 (chemical genetic matrix, 2015).
“And” between values parts separate entries of the source, which are not always exact repeats. Equal values may be shown once. Among all 5,500 compounds or so, about 2,000 (36%) were called active. Roughly 18% stayed inconclusive and do not appear here. Rule as the data show it: active = normalized growth mostly below about 0.91 (no sharp cut-off); inconclusive = no clear call, values can overlap the other calls; inactive = mostly above about 0.92. Some of the results follow.

Assay: chemical genetic growth profiling, strain panel (AID 1159580);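 also: tested at 20 µM; growth read once vehicle control cultures reached saturation at 30 °C; 1 = growth at the plate median or of vehicle wells; lower values mean less growth of the strain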
Details: S. cerevisiae deletion strains, growth OD

Measured: normalized growth

O=C(O)CCCCC1SCC2NC(=O)NC21 (stereo not drawn)
inactive: locus YAL013W, strain DEP1, hits give low values 1.02 | locus YAL021C, strain ccr4, hits give low values 0.999 | locus YAL026C, strain drs2, hits give low values 0.994 | locus YAL030W, strain snc1, hits give low values 0.995 | locus YBL061C, strain skt5, hits give low values 0.989 | locus YBR009C, strain hhf1, hits give low values 0.997 | locus YBR021W, strain FUR4, hits give low values 0.977 | locus YBR023C, strain chs3, hits give low values 0.979 | locus YBR171W, strain sec66, hits give low values 0.996 | locus YBR229C, strain ROT2, hits give low values 1 | locus YBR231C, strain swc5, hits give low values 0.998 | locus YBR279W, strain paf1, hits give low values 0.997 | locus YCL011C, strain gbp2, hits give low values 0.995 | locus YCL016C, strain dcc1, hits give low values 0.995 | locus YCL029C, strain bik1, hits give low values 0.998 | locus YCL061C, strain MRC1, hits give low values 1 | locus YCL069W, strain vba3, hits give low values 0.97 | locus YCR088W, strain abp1, hits give low values 0.981 | locus YDL005C, strain med2, hits give low values 0.98 | locus YDL035C, strain GPR1, hits give low values 0.996 | locus YDL040C, strain nat1, hits give low values 1 | locus YDL074C, strain BRE1, hits give low values 1.01 | locus YDL101C, strain DUN1, hits give low values 0.989 | locus YDL134C, strain PPH21, hits give low values 1 | locus YDL185W, strain tfp1, hits give low values 0.997 | locus YDL192W, strain arf1, hits give low values 1.01 | locus YDR001C, strain nth1, hits give low values 0.985 | locus YDR069C, strain doa4, hits give low values 0.973 | locus YDR101C, strain arx1, hits give low values 0.98 | locus YDR137W, strain rgp1, hits give low values 0.983 | locus YDR150W, strain NUM1, hits give low values 1.02 | locus YDR159W, strain sac3, hits give low values 1.02 | locus YDR162C, strain NBP2, hits give low values 1.01 | locus YDR195W, strain ref2 1.01 | locus YDR297W, strain sur2, hits give low values 0.996 | locus YDR318W, strain mcm21, hits give low values 1 | locus YDR334W, strain swr1, hits give low values 0.984 | locus YDR335W, strain msn5, hits give low values 0.986 | locus YDR388W, hits give low values 1 | locus YDR392W, strain spt3, hits give low values 0.996 | locus YDR502C, strain sam2, hits give low values 0.994 | locus YEL003W, strain gim4, hits give low values 0.984 | locus YEL037C, strain rad23, hits give low values 0.992 | locus YEL061C, strain CIN8 (second series), hits give low values 1 | locus YEL061C, strain CIN8, hits give low values 1.02 | locus YER015W, strain faa2, hits give low values 0.979 | locus YER016W, strain bim1, hits give low values 0.988 | locus YER110C, hits give low values 1 | locus YER111C, strain swi4, hits give low values 1 | locus YER155C, strain BEM2 (second series), hits give low values 0.985 | locus YER155C, strain BEM2, hits give low values 0.999 | locus YER167W, strain BCK2, hits give low values 1 | locus YFR010W, strain ubp6, hits give low values 0.995 | locus YGL078C, strain dbp3, hits give low values 0.99 | locus YGL086W, strain mad1, hits give low values 0.993 | locus YGL167C, strain pmr1, hits give low values 0.99 | locus YGL173C, strain kem1, hits give low values 0.985 | locus YGL227W, strain vid30, hits give low values 1 | locus YGL240W, strain doc1, hits give low values 0.985 | locus YGL248W, strain PDE1, hits give low values 1 | locus YGL253W, strain hxk2, hits give low values 0.985 | locus YGR078C, strain PAC10, hits give low values 1.05 | locus YGR135W, strain pre9, hits give low values 0.999 | locus YGR252W, strain gcn5, hits give low values 0.944 | locus YHR013C, strain ard1, hits give low values 0.988 | locus YHR027C, strain rpn1, hits give low values 0.989 | locus YHR030C, strain SLT2, hits give low values 1.02 and 1.01 | locus YHR079C, strain IRE1 (second series), hits give low values 1.02 | locus YHR079C, strain IRE1, hits give low values 1.01 | locus YHR094C, strain hxt1, hits give low values 1 | locus YHR129C, strain ARP1, hits give low values 1.01 | locus YHR142W, strain chs7, hits give low values 0.982 | locus YHR200W, strain rpn10, hits give low values 0.996 | locus YIL066C, strain RNR3, hits give low values 1.01 | locus YIL073C, strain SPO22, hits give low values 1.02 | locus YIL125W, strain kgd1, hits give low values 0.987 | locus YIR030C, strain dcg1, hits give low values 1.01 | locus YJL092W, strain hpr5, hits give low values 0.986 | locus YJL095W, strain BCK1 (second series), hits give low values 0.998 | locus YJL095W, strain BCK1, hits give low values 1.02 and 1 | locus YJL115W, strain asf1, hits give low values 0.996 | locus YJL129C, strain trk1, hits give low values 0.954 | locus YJL134W, strain LCB3, hits give low values 1.01 | locus YJL154C, strain vps35, hits give low values 0.994 | locus YJL164C, strain tpk1, hits give low values 1 | locus YJL166W, strain qcr8, hits give low values 0.965 | locus YJL168C, strain set2, hits give low values 0.993 | locus YJL187C, strain SWE1 (second series), hits give low values 1
